Test results as given in the supplement of paper PMC11732987, “Enantioselective OTUD7B fragment discovery through chemoproteomics screening and high-throughput optimisation” (Communications Chemistry, 2025).

Key:
Experiment in all cases: log2 ratio of Biotin-Ahx-Ub-VS probe labelling (fragment/DMSO); higher = less target engagement (more negative = stronger competition), active = hit call of the paper (q ≤ 0.05, log2 ratio ≤ -1)
Conditions in all cases: compound concentration: 200 uM; treatment time: 3 h
[1] = biological target: T1, USP42 (UniProt Q9H9J4)
T1 sequence (whole entry): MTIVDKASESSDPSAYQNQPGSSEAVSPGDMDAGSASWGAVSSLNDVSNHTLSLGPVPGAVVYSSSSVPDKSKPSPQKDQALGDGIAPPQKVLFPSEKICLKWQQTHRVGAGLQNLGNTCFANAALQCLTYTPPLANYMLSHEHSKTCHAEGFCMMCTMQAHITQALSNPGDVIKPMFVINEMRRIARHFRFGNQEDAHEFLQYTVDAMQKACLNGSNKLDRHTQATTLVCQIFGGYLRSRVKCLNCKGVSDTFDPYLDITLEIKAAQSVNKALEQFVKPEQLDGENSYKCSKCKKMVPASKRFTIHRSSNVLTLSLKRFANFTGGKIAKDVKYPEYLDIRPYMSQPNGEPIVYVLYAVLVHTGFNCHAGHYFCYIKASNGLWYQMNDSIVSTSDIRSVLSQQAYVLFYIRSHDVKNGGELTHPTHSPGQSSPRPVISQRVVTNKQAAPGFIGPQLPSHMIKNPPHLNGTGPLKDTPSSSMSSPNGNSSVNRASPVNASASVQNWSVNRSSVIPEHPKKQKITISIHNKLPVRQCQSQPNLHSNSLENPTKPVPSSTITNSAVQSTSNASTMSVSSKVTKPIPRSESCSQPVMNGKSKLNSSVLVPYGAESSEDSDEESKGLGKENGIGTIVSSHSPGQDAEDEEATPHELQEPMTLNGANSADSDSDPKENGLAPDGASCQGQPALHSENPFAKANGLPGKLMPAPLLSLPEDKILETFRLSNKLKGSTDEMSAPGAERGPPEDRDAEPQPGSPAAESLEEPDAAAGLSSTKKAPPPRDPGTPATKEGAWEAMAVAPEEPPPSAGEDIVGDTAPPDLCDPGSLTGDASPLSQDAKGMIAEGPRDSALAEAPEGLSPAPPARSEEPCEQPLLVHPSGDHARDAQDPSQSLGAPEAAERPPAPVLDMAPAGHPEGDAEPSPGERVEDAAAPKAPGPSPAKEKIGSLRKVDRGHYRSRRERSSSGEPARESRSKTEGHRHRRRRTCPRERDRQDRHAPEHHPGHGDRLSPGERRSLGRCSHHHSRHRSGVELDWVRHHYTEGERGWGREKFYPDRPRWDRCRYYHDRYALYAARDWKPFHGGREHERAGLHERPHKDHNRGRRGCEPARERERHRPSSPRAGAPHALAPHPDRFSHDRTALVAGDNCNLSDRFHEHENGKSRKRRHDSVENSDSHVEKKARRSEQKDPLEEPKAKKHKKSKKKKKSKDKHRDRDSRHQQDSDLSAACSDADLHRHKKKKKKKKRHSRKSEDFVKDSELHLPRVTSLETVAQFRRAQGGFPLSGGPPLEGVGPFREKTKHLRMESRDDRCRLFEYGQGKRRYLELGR
Outline: (§1)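 Average log2 ratios of fragment over vehicle were obtained by unpaired t-test from global-median-normalised Spectronaut label-free quantities. Proteins with ≥2 unique peptides were included. HEK293T lysate (495 µg per sample) was treated in triplicate with fragment at 200 µM or vehicle for 3 h, then with Biotin-Ahx-Ub-VS at 0.5 µM final for 1 h, and labelled DUBs were NeutrAvidin-enriched and run by diaPASEF LC-MS/MS.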

[2] = biological target: USP46 (UniProt P62068)
USP46, sequence (P62068 whole entry): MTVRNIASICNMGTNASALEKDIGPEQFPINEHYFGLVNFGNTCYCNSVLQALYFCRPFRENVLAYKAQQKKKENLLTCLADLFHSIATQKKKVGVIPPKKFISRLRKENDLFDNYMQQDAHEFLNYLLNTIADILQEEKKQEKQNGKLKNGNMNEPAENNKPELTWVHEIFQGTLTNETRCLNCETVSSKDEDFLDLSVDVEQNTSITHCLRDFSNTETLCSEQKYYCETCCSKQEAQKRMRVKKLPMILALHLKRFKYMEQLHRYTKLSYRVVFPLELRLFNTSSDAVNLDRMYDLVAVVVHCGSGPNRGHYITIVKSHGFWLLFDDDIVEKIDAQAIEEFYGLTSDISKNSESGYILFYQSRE
Outline: as §1

[3] = biological target: T2, USP47 (UniProt Q96K76)
T2 sequence (whole entry): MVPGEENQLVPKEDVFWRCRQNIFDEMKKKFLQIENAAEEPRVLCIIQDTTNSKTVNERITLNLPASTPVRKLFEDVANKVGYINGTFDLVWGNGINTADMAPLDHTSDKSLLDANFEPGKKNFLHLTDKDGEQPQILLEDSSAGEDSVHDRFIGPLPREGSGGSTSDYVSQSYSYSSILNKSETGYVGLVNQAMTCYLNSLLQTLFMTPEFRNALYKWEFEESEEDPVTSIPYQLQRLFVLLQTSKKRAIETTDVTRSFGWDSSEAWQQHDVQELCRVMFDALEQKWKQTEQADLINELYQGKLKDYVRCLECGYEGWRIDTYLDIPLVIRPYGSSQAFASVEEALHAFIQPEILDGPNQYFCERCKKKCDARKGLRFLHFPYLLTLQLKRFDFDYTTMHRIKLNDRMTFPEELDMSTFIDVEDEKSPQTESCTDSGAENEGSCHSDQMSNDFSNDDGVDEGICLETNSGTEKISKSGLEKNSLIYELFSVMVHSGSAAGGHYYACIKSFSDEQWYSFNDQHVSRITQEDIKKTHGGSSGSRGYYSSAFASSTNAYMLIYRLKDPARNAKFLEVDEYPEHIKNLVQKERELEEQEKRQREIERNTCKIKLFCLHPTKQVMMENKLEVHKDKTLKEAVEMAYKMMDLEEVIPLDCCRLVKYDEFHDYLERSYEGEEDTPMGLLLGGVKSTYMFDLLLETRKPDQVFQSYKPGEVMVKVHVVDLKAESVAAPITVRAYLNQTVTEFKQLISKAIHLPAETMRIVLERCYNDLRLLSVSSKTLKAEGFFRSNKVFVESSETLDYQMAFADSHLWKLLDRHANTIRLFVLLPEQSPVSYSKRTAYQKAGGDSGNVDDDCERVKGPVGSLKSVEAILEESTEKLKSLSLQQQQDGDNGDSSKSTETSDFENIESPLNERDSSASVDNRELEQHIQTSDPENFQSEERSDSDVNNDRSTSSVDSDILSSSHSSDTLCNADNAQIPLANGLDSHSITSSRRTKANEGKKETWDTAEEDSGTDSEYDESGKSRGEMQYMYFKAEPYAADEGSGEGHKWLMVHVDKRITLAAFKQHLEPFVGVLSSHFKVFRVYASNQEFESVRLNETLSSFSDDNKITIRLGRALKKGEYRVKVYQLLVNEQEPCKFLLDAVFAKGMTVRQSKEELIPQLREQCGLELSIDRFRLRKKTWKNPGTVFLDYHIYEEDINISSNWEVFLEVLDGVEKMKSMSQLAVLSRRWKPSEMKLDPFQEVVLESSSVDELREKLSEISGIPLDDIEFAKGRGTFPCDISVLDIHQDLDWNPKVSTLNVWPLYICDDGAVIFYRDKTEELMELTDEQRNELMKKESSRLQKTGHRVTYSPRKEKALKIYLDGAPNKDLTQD
Outline: as §1

[4] = biological target: T3, USP48 (UniProt Q86UV5)
T3 sequence (whole entry): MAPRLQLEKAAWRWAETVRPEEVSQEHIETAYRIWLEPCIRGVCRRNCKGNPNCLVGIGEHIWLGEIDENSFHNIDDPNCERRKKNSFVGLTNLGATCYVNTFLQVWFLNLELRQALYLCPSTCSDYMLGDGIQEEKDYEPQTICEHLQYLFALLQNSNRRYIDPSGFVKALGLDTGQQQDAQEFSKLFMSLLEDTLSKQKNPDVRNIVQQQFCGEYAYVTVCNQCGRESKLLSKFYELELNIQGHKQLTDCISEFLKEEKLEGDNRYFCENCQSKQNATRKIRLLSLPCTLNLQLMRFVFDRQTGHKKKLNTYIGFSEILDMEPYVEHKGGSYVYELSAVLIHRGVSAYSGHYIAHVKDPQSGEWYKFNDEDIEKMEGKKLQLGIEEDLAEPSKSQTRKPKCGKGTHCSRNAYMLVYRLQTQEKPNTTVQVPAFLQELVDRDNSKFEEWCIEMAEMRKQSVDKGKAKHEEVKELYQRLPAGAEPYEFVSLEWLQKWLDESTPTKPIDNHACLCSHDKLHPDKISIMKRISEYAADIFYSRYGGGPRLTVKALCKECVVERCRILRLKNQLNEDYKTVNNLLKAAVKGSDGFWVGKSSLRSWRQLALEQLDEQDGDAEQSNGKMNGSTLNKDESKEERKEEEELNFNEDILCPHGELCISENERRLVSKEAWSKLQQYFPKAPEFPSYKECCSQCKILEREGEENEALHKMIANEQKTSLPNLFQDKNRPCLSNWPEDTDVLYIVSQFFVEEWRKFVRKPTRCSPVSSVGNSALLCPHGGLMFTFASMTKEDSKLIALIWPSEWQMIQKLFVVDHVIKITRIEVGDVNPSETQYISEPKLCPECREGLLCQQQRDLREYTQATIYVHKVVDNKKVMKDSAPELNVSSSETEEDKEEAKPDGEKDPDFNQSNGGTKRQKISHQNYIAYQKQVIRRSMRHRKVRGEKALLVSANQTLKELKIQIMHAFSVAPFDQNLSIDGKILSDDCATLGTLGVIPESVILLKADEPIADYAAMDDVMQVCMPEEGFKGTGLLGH
Outline: as §1

[5] = biological target: T4, USP5 (UniProt P45974)
T4 sequence (whole entry): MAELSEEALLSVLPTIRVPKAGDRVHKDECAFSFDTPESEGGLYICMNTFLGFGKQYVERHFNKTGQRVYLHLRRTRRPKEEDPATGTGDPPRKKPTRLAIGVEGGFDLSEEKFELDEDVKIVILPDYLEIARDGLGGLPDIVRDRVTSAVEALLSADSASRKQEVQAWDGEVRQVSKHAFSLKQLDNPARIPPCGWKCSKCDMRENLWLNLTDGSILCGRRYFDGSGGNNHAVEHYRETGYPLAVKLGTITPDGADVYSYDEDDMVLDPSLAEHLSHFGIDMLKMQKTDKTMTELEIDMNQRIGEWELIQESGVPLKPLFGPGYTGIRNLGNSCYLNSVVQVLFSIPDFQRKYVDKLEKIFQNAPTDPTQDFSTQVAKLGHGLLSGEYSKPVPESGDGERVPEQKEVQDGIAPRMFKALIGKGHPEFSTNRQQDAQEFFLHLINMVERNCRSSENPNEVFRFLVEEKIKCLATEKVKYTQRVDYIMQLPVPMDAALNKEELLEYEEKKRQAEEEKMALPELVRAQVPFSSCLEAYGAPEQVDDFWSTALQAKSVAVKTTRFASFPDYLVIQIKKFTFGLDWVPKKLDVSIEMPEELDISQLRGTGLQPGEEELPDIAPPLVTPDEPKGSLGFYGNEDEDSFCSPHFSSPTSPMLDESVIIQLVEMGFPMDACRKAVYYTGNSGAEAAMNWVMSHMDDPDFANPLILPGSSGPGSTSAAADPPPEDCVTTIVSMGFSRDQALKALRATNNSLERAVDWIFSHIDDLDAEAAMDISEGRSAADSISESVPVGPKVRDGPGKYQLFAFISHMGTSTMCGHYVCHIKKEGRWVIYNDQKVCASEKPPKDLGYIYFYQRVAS
Outline: as §1

[6] = biological target: USP54 (UniProt Q70EL1)
Outline: as §1

[7] = biological target: USP7 (UniProt Q93009)
USP7, sequence (Q93009 whole entry, looked up): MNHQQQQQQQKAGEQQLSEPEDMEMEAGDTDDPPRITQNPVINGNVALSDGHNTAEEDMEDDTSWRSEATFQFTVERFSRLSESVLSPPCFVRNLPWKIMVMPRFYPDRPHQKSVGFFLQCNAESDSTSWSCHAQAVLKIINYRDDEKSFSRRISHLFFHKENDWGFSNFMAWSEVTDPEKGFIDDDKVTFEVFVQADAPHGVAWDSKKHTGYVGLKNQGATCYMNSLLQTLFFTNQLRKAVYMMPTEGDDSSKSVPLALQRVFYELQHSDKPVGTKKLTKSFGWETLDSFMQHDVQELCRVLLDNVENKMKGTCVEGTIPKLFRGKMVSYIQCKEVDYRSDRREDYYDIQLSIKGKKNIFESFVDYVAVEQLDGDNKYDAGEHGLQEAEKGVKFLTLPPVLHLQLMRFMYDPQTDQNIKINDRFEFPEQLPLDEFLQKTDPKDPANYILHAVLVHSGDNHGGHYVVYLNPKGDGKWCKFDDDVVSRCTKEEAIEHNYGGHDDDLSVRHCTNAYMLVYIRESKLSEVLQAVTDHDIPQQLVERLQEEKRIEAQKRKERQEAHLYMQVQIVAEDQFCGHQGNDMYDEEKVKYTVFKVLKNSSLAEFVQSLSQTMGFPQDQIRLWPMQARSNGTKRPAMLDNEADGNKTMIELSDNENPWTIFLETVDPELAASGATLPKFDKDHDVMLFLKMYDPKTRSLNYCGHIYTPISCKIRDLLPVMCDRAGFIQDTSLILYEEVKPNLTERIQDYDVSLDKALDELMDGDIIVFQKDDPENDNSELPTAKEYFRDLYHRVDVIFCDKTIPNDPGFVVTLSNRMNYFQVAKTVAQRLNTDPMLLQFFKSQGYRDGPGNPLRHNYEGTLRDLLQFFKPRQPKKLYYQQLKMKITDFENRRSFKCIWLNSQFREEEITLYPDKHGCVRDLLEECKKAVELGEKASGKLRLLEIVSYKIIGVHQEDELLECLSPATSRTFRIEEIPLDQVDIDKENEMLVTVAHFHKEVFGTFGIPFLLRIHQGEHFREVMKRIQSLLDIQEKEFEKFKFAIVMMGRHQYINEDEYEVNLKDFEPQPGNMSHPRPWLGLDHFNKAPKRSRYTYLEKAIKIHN
Outline: as §1

[8] = biological target: T5, USP8 (UniProt P40818)
T5 sequence (whole entry): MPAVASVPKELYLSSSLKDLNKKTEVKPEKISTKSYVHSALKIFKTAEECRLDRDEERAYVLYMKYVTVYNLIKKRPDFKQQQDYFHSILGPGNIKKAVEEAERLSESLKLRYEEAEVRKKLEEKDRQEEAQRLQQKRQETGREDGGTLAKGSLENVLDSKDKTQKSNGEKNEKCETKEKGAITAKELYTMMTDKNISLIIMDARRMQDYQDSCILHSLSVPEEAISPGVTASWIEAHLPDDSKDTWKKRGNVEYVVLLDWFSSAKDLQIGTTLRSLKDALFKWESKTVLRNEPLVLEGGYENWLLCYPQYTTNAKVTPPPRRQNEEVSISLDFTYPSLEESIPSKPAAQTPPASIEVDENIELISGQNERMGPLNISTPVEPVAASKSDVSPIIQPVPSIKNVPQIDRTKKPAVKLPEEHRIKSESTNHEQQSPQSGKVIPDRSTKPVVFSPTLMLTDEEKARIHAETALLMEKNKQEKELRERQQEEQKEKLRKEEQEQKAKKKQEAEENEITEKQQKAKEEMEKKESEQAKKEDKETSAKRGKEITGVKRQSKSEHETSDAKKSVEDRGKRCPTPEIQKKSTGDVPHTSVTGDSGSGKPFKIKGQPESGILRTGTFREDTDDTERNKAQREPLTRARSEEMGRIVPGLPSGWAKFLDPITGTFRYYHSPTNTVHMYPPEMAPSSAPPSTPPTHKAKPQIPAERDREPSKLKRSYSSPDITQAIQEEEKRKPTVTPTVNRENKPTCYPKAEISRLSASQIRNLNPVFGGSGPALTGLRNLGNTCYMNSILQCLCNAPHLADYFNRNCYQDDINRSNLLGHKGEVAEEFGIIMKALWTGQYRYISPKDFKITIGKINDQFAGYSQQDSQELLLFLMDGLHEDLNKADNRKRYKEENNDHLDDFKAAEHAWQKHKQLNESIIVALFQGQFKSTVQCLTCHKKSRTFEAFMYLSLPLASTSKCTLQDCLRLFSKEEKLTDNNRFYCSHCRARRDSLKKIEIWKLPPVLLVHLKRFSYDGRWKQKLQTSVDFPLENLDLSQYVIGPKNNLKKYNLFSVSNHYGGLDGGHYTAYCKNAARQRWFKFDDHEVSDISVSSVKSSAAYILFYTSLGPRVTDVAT
Outline: as §1

[9] = biological target: USP9X (UniProt Q93008)
USP9X, sequence (Q93008 whole entry): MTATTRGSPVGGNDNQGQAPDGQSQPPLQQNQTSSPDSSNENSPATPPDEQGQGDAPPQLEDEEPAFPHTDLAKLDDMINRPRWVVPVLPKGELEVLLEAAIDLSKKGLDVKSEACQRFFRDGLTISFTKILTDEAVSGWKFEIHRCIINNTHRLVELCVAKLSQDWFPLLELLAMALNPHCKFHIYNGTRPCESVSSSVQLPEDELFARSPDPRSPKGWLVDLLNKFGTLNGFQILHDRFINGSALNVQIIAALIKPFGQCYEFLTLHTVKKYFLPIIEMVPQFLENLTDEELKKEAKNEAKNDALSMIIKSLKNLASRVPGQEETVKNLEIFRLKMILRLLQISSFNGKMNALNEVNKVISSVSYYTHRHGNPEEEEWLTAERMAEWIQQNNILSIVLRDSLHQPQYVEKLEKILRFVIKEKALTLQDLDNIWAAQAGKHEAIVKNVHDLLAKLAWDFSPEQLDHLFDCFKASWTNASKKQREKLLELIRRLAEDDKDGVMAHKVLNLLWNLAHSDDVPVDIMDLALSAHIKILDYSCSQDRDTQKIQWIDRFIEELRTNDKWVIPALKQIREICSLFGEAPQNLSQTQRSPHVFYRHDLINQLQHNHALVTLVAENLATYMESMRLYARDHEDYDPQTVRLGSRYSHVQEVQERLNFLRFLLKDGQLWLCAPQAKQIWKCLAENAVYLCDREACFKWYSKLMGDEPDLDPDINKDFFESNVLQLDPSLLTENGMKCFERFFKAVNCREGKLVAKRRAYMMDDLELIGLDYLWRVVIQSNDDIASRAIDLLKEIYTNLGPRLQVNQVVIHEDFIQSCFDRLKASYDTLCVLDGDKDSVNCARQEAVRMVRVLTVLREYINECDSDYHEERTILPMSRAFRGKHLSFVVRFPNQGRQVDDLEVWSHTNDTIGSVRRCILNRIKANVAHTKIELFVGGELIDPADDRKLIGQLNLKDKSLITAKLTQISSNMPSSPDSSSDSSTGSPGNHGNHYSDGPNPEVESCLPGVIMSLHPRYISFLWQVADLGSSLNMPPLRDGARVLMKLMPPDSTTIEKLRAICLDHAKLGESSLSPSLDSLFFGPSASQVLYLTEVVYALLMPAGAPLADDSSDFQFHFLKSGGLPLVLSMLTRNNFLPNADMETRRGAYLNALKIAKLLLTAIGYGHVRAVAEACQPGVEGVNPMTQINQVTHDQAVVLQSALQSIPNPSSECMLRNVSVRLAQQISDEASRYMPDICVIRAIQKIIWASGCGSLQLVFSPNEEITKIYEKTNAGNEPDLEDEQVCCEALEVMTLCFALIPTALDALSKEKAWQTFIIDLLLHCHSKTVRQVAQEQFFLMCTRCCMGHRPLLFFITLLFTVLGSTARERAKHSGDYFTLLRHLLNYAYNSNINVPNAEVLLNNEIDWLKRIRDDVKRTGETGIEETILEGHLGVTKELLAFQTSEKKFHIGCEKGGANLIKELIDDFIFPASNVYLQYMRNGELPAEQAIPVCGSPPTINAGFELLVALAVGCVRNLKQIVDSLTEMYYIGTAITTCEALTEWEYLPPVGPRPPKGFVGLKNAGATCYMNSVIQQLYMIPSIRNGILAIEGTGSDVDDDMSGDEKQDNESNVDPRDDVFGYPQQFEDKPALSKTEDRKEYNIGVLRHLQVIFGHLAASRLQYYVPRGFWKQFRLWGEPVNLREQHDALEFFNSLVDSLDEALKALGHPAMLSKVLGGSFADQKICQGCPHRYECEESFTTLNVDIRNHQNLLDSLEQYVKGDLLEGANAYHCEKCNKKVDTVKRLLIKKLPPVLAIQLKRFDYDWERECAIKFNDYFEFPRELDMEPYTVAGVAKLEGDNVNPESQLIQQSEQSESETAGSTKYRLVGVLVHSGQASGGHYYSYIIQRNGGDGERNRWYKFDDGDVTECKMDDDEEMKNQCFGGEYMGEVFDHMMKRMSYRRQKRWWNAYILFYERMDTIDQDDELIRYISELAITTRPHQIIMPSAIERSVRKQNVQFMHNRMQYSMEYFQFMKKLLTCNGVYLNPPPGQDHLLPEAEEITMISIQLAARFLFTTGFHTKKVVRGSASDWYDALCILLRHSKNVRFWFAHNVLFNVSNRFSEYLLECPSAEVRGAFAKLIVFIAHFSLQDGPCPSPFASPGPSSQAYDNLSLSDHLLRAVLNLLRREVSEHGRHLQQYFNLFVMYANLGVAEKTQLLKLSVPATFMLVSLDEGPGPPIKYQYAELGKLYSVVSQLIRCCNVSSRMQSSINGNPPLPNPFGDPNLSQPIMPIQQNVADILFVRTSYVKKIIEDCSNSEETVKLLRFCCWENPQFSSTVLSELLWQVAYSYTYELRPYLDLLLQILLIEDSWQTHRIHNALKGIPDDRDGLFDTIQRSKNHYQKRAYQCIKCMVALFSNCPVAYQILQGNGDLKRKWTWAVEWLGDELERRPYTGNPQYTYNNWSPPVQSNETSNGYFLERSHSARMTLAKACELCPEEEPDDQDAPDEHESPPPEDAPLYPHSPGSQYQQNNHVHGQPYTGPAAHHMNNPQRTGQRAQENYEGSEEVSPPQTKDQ
Outline: as §1

[10] = biological target: UniProt O00487
UniProt O00487, sequence (O00487 whole entry): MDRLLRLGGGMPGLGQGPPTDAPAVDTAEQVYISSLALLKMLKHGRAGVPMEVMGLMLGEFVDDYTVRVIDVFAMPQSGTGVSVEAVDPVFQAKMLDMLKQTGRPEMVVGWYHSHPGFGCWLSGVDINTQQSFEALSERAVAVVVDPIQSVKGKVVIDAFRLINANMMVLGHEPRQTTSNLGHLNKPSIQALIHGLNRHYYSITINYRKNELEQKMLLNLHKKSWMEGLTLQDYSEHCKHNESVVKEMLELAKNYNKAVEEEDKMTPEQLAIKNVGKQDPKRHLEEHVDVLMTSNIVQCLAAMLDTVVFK
Outline: as §1

Measured: log2 ratio of Biotin-Ahx-Ub-VS probe labelling

O=C(CCl)NC1CCS(=O)(=O)c2ccccc21 (stereo not given)
inactive: [1] -0.57 | [2] -0.0772 | [3] -0.498 | [4] -0.471 | [5] -0.0632 | [6] 0.689 | [7] -0.288 | [8] -0.538 | [9] -0.445 | [10] -0.242
